Measurements as given in PubChem BioAssay (NCATS).
Records with an inconclusive call do not appear. Values without a mark were called inactive. Activity calls are given as the source filed them. Calls follow the shape of the dose curve; as a rule, active = well fitted inhibition curve with a large enough effect; inconclusive = small, poorly fitted or top-dose-only effect; inactive = no such curve, though single readings can be large or run the other way.

assay: BET inhibitor-based combinations targeting novel dependencies in MECOM-rearranged (r) AML: MV-4-11 cell line (AID 2202233); conditions: MV-4-11 AML viability, CellTiter-Glo luminescence, 48 h; series mostly up to 46 µM; viability, % of control: at the top concentration; also: nearly all actives have a fitted effect of over 45% in size;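 as to viability, % of control: plate controls were DMSO for no effect and blank wells for full effect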
Summary of the method: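 First, 500 cells per well were seeded; next, drugs were pinned as 11-point doses; then plates sat 48 hr in the incubator; finally CellTiter-Glo was added and luminescence read, with AUC and Z-AUC computed.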
Potency is read from the fitted curve at half-maximal effect.

SMILES	Potency	viability, % of control
O=C1c2ccccc2-[n+]2ccc3c([nH]c4ccccc43)c21	1.48 µM (active)	–
Cc1cc([C@@H](C)Nc2ccccc2C(=O)O)c2nc(N3CCOCC3)cc(=O)n2c1	6.61 µM (active)	–
Cc1c(C(=O)NN2CCCCC2)nn(-c2ccc(Cl)cc2Cl)c1-c1ccc(Cl)cc1	20.9 µM (active)	–
O=C(O)CCC1CCC(c2cc(F)ccc2F)(S(=O)(=O)c2ccc(Cl)cc2)CC1 (stereo not given)	–	104%
CCOCC(O)COc1ccc(NC(=O)CC[S+](C)C)cc1 (stereo not given)	–	93%
C[C@H](NC(=O)c1sccc1OCc1ccc(Cl)cc1)c1ccccc1	13.2 µM (active)	–
Oc1cccc(-c2nc(N3CCOCC3)c3oc4ncccc4c3n2)c1	0.0525 µM (active)	–
CCOC(=O)[C@H](CCc1ccccc1)N[C@H]1CS[C@H](c2cccs2)CN(CC(=O)O)C1=O	20.9 µM (active)	–
CC(C)C[C@@H](N)[C@H](O)C(=O)N[C@H](C(=O)N[C@H](C(=O)N[C@@H](CC(=O)O)C(=O)O)C(C)C)C(C)C	–	127%
Nc1nc2[nH]cc(CCc3ccc(C(=O)N[C@@H](CCC(=O)O)C(=O)O)cc3)c2c(=O)[nH]1	0.372 µM (active)	–
CCC(=O)O[C@]1(C(=O)SCF)[C@H](C)C[C@H]2[C@@H]3C[C@H](F)C4=CC(=O)C=C[C@]4(C)[C@@]3(F)[C@@H](O)C[C@@]21C	–	135%
C[C@H](NC(=O)[C@@H](O)c1cc(F)cc(F)c1)C(=O)N[C@@H]1C(=O)N(C)c2ccccc2-c2ccccc21	–	72.6%
C[C@@H]1C(=O)O[C@H]2CC34[C@H]5C[C@@H](C(C)(C)C)C36[C@H](OC(=O)[C@@H]6O)O[C@@]4(C(=O)O5)[C@]21O (stereo not given in full)	–	74.2%
CO[C@@H]1[C@@H](OC(N)=O)[C@@H](O)[C@H](Oc2ccc3c(O)c(NC(=O)c4ccc(O)c(CC=C(C)C)c4)c(=O)oc3c2C)OC1(C)C	–	147%
Cc1[nH]nc2ccc(-c3cncc(OC[C@@H](N)Cc4ccccc4)c3)cc12	0.132 µM (active)	–
NC1=N[C@H]2[C@H](CS[C@H]2CCCCC(=O)O)N1	–	49% [at 15.6 µM]
Cc1ccsc1C(=CCCN1CCC[C@@H](C(=O)O)C1)c1sccc1C	–	93.8%
Clc1ccc(C(Cn2ccnc2)OCc2ccc(Sc3ccccc3)cc2)c(Cl)c1 (stereo not given)	14.8 µM (active)	–
OC1CCC(Nc2ncc3nc(Nc4c(F)cc(F)cc4F)n([C@@H]4CCOC4)c3n2)CC1 (stereo not given in full)	20.9 µM (active)	–
CCOC(=O)[C@@H](N)CCC(=O)N[C@@H](CSCc1ccccc1)C(=O)N[C@@H](C(=O)OCC)c1ccccc1	18.6 µM (active)	–

SMILES	Potency	viability, % of control
CCOc1cc(N2CCC(O)CC2)ccc1Nc1ncc2c(n1)N(C)c1ccccc1C(=O)N2C	2.95 µM (active)	–
CC(C)(C)c1cc(C(C)(C)C)c(NC(=O)c2c[nH]c3ccccc3c2=O)cc1O	23.5 µM (active)	–
CO[C@@H](C(=O)N1Cc2[nH]nc(NC(=O)c3ccc(N4CCN(C)CC4)cc3)c2C1)c1ccccc1	0.148 µM (active)	–
Cc1c(C)c2c(c(C)c1O)CCC(C)(COc1ccc(CC3SC(=O)NC3=O)cc1)O2 (stereo not given)	–	101%
C[C@H](NC(=O)Cc1cc(F)cc(F)c1)C(=O)N[C@H](C(=O)OC(C)(C)C)c1ccccc1	–	107%
NC(=O)N1CCC(CC(=O)N2CCC([C@H]3c4ncc(Br)cc4CCc4cc(Cl)cc(Br)c43)CC2)CC1	16.6 µM (active)	–
CSc1cccc(Nc2ncc3cc(-c4c(Cl)cccc4Cl)c(=O)n(C)c3n2)c1	1.86 µM (active)	–
CC(Cc1ccc(O)c(O)c1)(NN)C(=O)O (stereo not given)	–	59.3%
CC(C)C[C@H](NC(=O)CNC(=O)c1cc(Cl)ccc1Cl)B(O)O	0.148 µM (active)	–
Oc1cc2c(cc1O)C1c3ccc(O)c(O)c3OCC1(O)C2 (stereo not given)	23.5 µM (active)	–
COC(=O)Nc1ccc(-c2nc(N3CCOCC3)c3cnn(C4CCN(C(=O)OC)CC4)c3n2)cc1	1.18 µM (active)	–
C=C(C)[C@@H]1CC[C@]2(C)CC[C@]3(C)[C@H](CC[C@@H]4[C@@]5(C)CC[C@H](O)C(C)(C)[C@H]5CC[C@]43C)[C@@H]12	–	123%
Cc1ccc(S(=O)(=O)Nc2nc3ccccc3nc2Nc2ccc3nsnc3c2)cc1	–	102% [at 15.6 µM]
Cc1ccc2c(=O)c3cccc(CC(=O)O)c3oc2c1C	–	78%
COc1c(C)cnc(Cn2cnc3c(Cl)nc(N)nc32)c1C	0.118 µM (active)	–
CC1(CN2CCC(n3c(=O)[nH]c4ccccc43)CC2)OCc2ccccc2-n2cccc21 (stereo not given)	14.8 µM (active)	–
C/C=C/C(=O)N(CC)c1ccccc1C	–	108%
Oc1ccc(C2CCN(c3ccnc4ccccc34)CC2)cc1O	9.34 µM (active)	–
COC(=O)C1=C(C)NC(C)=C(C(=O)OCCN2CCN(C(c3ccccc3)c3ccccc3)CC2)C1c1cccc([N+](=O)[O-])c1 (stereo not given)	18.6 µM (active)	–
COc1ccc(-c2ccc3c(N4CCOCC4)nc(N4C[C@@H](C)O[C@@H](C)C4)nc3n2)cc1CO	1.05 µM (active)	–
